# Test results: PubChem BioAssay (NCI)
# About 83,000 compounds went through this panel and 20% of them were active in at least one assay; those are over-represented in the sample as a whole.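 Values shown are percent growth following 48 h exposure of cells in 96-well plates to a single concentration of compound; below 10 was considered active.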 Activity calls are given as the source filed them.
# Test system: SW-620 colon
# Test: NCI-60 one-dose screen, 48 h (100 = growth as untreated, 0 = no growth, -100 = all killed)
# Details: 10 µM
row,Compound,growth
1,COc1ccc(S(=O)(=O)Nc2c(/C=C\c3cc(OC)c(OC)c(OC)c3)ccc(OC)c2O)cc1,23.4% (inactive)
2,Cc1cn(C2CCCCO2)c(=O)nc1NO (stereo not given),105% (inactive)
3,N=c1nc(N)ncn1-c1ccccc1,107% (inactive)
4,CCCCCCCNc1nc(C=O)ncc1-c1ccc(C(F)(F)F)cc1,98% (inactive)
5,C/C(N)=C(\C#N)C(=O)c1ccccc1,106% (inactive)
6,CC1CC(=O)OC(C)C1 (stereo not given),107% (inactive)
7,Cc1cc(=O)n2nnc3c4ccccc4ccc3n12,-62% (active)
8,COc1ccc(-c2nn(-c3cccc(NC(=O)c4cc(C(F)(F)F)cc(C(F)(F)F)c4)c3)cc2-c2ccncc2)cc1Cl,79.2% (inactive)
9,Cc1ccc(S(=O)(=O)OCCN(CCOS(=O)(=O)c2ccc(C)cc2)c2c[nH]c(=O)[nH]c2=O)cc1,110% (inactive)
10,O=C(Nc1ccc(Cl)cc1)N1NC(c2ccc(Cl)cc2)C=C1c1ccccc1 (stereo not given),110% (inactive)
11,CCn1cc(C(=O)O)c(=O)c2cnc(N3CCCC3)nc21,106% (inactive)
12,COc1ccc(C2=Nc3c(C)nn(-c4ccccc4)c3NC(c3ccc(Oc4ccnc5cc(Cl)ccc45)c(OC)c3)C2)cc1 (stereo not given),81.7% (inactive)
13,Cn1c(N)c(N=Nc2ccc(S(=O)(=O)Nc3nccs3)cc2)c(=O)n(C)c1=O,99% (inactive)
14,COc1cc(-c2nc(-c3nnc(-c4ccccc4Cl)o3)c3ccccn23)cc(OC)c1OC,104% (inactive)
15,COc1ccc(-c2nc3sc(-c4ccc(OC)cc4)c(-c4ccc(OC)cc4)n3c2/C=C/c2ccc(C(C)C)cc2)cc1,99.7% (inactive)
